Like-named read-outs stand apart in the source and are kept apart here.
Assays:
Parameters in all cases: species or system human, MV4-11 + K-562 + COLO205 + SK-N-BE2 + OVCAR-8
CSNK1D = conditions: read-out: apparent Kd, n = 1
CSNK1E = conditions: read-out: apparent Kd, n = 1
MAPK14 = conditions: read-out: apparent Kd, n = 1
MAPKAPK2 = conditions: read-out: apparent Kd, n = 1
MAPK10 = conditions: read-out: apparent Kd; compound concentrations: 100 nM and 1000 nM (sheet 'Samples'), CATDS: 6.3561216633857096E-2; n = 1
MAPK11 = conditions: read-out: apparent Kd; compound concentrations: 100 nM and 1000 nM (sheet 'Samples'), CATDS: 0.18420027460355101; n = 1
MAPK9 = conditions: read-out: apparent Kd; compound concentrations: 100 nM and 1000 nM (sheet 'Samples'), CATDS: 9.6618855435108605E-2; n = 1
NLK = conditions: read-out: apparent Kd; compound concentrations: 100 nM and 1000 nM (sheet 'Samples'), CATDS: 5.8542673875263601E-2; n = 1
PRKD2 = conditions: read-out: apparent Kd; compound concentrations: 100 nM and 1000 nM (sheet 'Samples'), CATDS: 5.9855757256393E-2; n = 1
PRKD3 = conditions: read-out: apparent Kd; compound concentrations: 100 nM and 1000 nM (sheet 'Samples'), CATDS: 5.6713144719272697E-2; n = 1
RIPK2 = conditions: read-out: apparent Kd; compound concentrations: 100 nM and 1000 nM (sheet 'Samples'), CATDS: 7.7128877949965702E-2; n = 1
COX5A = conditions: read-out: apparent Kd; compound concentrations: 100 nM and 1000 nM (sheet 'Samples'), CATDS: 4.1546789230528999E-2; n = 1
GSK3A = conditions: read-out: apparent Kd; compound concentrations: 100 nM and 1000 nM (sheet 'Samples'), CATDS: 6.2645628894546598E-2; n = 1
GSK3B = conditions: read-out: apparent Kd; compound concentrations: 100 nM and 1000 nM (sheet 'Samples'), CATDS: 5.5933303342936301E-2; n = 1
GTPBP4 = conditions: read-out: apparent Kd; compound concentrations: 100 nM and 1000 nM (sheet 'Samples'), CATDS: 4.05365212601312E-2; n = 1
LATS1 = conditions: read-out: apparent Kd; compound concentrations: 100 nM and 1000 nM (sheet 'Samples'), CATDS: 6.4509671540351102E-2; n = 1
PAK4 = conditions: read-out: apparent Kd; compound concentrations: 100 nM and 1000 nM (sheet 'Samples'), CATDS: 5.9667413912450298E-2; n = 1
PAK6 = conditions: read-out: apparent Kd; compound concentrations: 100 nM and 1000 nM (sheet 'Samples'), CATDS: 9.5972545463879802E-2; n = 1
PKN1 = conditions: read-out: apparent Kd; compound concentrations: 100 nM and 1000 nM (sheet 'Samples'), CATDS: 5.7657473805166601E-2; n = 1
PKN2 = conditions: read-out: apparent Kd; compound concentrations: 100 nM and 1000 nM (sheet 'Samples'), CATDS: 4.3276435854429397E-2; n = 1
PRKACA = conditions: read-out: apparent Kd; compound concentrations: 100 nM and 1000 nM (sheet 'Samples'), CATDS: 0.169432353175829; n = 1
PRKACB = conditions: read-out: apparent Kd; compound concentrations: 100 nM and 1000 nM (sheet 'Samples'), CATDS: 0.14426679409785001; n = 1
PRKCD = conditions: read-out: apparent Kd; compound concentrations: 100 nM and 1000 nM (sheet 'Samples'), CATDS: 4.3301317069520798E-2; n = 1
PRKCQ = conditions: read-out: apparent Kd; compound concentrations: 100 nM and 1000 nM (sheet 'Samples'), CATDS: 0.16159232019623801; n = 1
PRKG1 = conditions: read-out: apparent Kd; compound concentrations: 100 nM and 1000 nM (sheet 'Samples'), CATDS: 5.6874913121809097E-2; n = 1
PRKX = conditions: read-out: apparent Kd; compound concentrations: 100 nM and 1000 nM (sheet 'Samples'), CATDS: 0.106921293671462; n = 1
ROCK2 = conditions: read-out: apparent Kd; compound concentrations: 100 nM and 1000 nM (sheet 'Samples'), CATDS: 4.7086778656787398E-2; n = 1
CLK1 = conditions: read-out: apparent Kd; compound concentrations: 100 nM and 1000 nM (sheet 'Samples'), CATDS: 0.21092266840342; n = 1
CLK4 = conditions: read-out: apparent Kd; compound concentrations: 100 nM and 1000 nM (sheet 'Samples'), CATDS: 0.13004922294711499; n = 1
DYRK1A = conditions: read-out: apparent Kd; compound concentrations: 100 nM and 1000 nM (sheet 'Samples'), CATDS: 0.12917753556196801; n = 1
JAK2 = conditions: read-out: apparent Kd; compound concentrations: 100 nM and 1000 nM (sheet 'Samples'), CATDS: 0.15367863363527601; n = 1
PTK2 = conditions: read-out: apparent Kd; compound concentrations: 100 nM and 1000 nM (sheet 'Samples'), CATDS: 0.76143962131213405; n = 1
RPS6KA1 = conditions: read-out: apparent Kd; compound concentrations: 100 nM and 1000 nM (sheet 'Samples'), CATDS: 9.5788061874141406E-2; n = 1
RPS6KA3 = conditions: read-out: apparent Kd; compound concentrations: 100 nM and 1000 nM (sheet 'Samples'), CATDS: 9.4623993582158103E-2; n = 1
[1] = compound concentrations:100 nM and 1000 nM (sheet 'Samples')

NC(=O)Cc1ccccc1Oc1nccc(-c2c(-c3ccc(F)cc3)ncn2C2CCNCC2)n1 [SB-264865]
potency estimated from few doses (CSNK1D; [1]): 1300 nM | potency estimated from few doses (CSNK1E; [1]): 2030 nM | potency estimated from few doses (MAPK14; [1]): 418 nM | potency estimated from few doses (MAPKAPK2; [1]): 503 nM

C[C@H](O)CNc1cc(-c2[nH]c3cccnc3c2-c2ccc(F)cc2)ccn1.Cl [RO3206145-001]
potency estimated from few doses (CSNK1D; compound concentrations: 100 nM and 1000 nM (sheet 'Samples'), CATDS: 0.227277196740168): 36.6 nM | potency estimated from few doses (CSNK1E; compound concentrations: 100 nM and 1000 nM (sheet 'Samples'), CATDS: 0.13101963616975801): 99 nM | potency estimated from few doses (MAPK10): 1000 nM | potency estimated from few doses (MAPK11): 51.5 nM | potency estimated from few doses (MAPK14; compound concentrations: 100 nM and 1000 nM (sheet 'Samples'), CATDS: 0.188780888737105): 49.4 nM | potency estimated from few doses (MAPK9): 211 nM | potency estimated from few doses (MAPKAPK2; compound concentrations: 100 nM and 1000 nM (sheet 'Samples'), CATDS: 0.128658474948743): 103 nM | potency estimated from few doses (NLK): 1550 nM | potency estimated from few doses (PRKD2): 1370 nM | potency estimated from few doses (PRKD3): 1880 nM | potency estimated from few doses (RIPK2): 441 nM

Cc1nccc(-c2c(-c3ccc(F)cc3)ncn2CCCN2CCOCC2)n1.Cl [SB-282975-A]
potency estimated from few doses (CSNK1D; compound concentrations: 100 nM and 1000 nM (sheet 'Samples'), CATDS: 0.65749239951041605): 74.7 nM | potency estimated from few doses (CSNK1E; compound concentrations: 100 nM and 1000 nM (sheet 'Samples'), CATDS: 0.24800542383641): 505 nM | potency estimated from few doses (MAPK14; compound concentrations: 100 nM and 1000 nM (sheet 'Samples'), CATDS: 0.18964189775036899): 1100 nM | potency estimated from few doses (MAPKAPK2; compound concentrations: 100 nM and 1000 nM (sheet 'Samples'), CATDS: 0.19328139808162401): 1030 nM

CCn1c(-c2nonc2N)nc2c(C#CC(C)(C)O)nc(OC[C@H](N)c3ccccc3)cc21 [GSK943949A]
potency estimated from few doses (COX5A): 1670 nM | potency estimated from few doses (GSK3A): 424 nM | potency estimated from few doses (GSK3B): 576 nM | potency estimated from few doses (GTPBP4): 1880 nM | potency estimated from few doses (LATS1): 394 nM | potency estimated from few doses (PAK4): 482 nM | potency estimated from few doses (PAK6): 167 nM | potency estimated from few doses (PKN1): 529 nM | potency estimated from few doses (PKN2): 1390 nM | potency estimated from few doses (PRKACA): 64.8 nM | potency estimated from few doses (PRKACB): 82.7 nM | potency estimated from few doses (PRKCD): 1390 nM | potency estimated from few doses (PRKCQ): 69.5 nM | potency estimated from few doses (PRKG1): 549 nM | potency estimated from few doses (PRKX): 137 nM | potency estimated from few doses (ROCK2): 999 nM

CCCNC(=O)c1ccc(Nc2ncc(C(F)(F)F)c(Nc3ccccc3C(C)=O)n2)c(Br)c1 [BI00801818]
potency estimated from few doses (CLK1): 154 nM | potency estimated from few doses (CLK4): 524 nM | potency estimated from few doses (DYRK1A): 534 nM | potency estimated from few doses (JAK2): 330 nM | potency estimated from few doses (PTK2): 11.3 nM | potency estimated from few doses (RPS6KA1): 1590 nM | potency estimated from few doses (RPS6KA3): 1690 nM

Reference: paper PMC11062922 (Nature Chemical Biology, 2023)
